Bioassay records deposited in PubChem BioAssay by Columbia University Molecular Screening Center.
E-sel TNF inh – E-selectin induction blockers in HUVEC – imaging, immunofluorescence, high content, primary screen; HUVEC TNFa-induced E-selectin immunofluorescence; inhibition, % at 2 µM; hit rate 0.71% among 120,000;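 active = inhibition above the batch mean plus 3 SD, and confirmed as a hit on visual image review, cut at about 43% in these data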
TNFa cytotox – cytotoxicity in TNFa-stimulated HUVEC, primary screen, cytotoxicity control for VCAM1 expression modulator project, imaging, Hoechst nuclei count. HUVEC TNFalpha-stimulated, Hoechst cell count. cell count reduction, % at 2 µM. hit rate 0.17% among 93,000;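 active = cell count reduction exceeding the screen mean by over 5 SD, scaled to untreated wells per plate, cut at about 78% in these data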;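 also: cells counted after 24 h of TNF alpha exposure following the 1 h pretreatment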
VCAM1 TNFa inh – inhibitors of TNFa-induced VCAM1 expression, primary screen, imaging, HUVEC, TNFa stimulus, immunofluorescence; inhibition, % at 2 µM; hit rate 0.48% among 95,000; HUVEC TNFa-induced VCAM-1 immunofluorescence, high-content imaging;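 active = inhibition above the batch mean plus 3 SD, with images confirmed as a hit by eye, cut at about 37% in these data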
F-actin modifier – modifiers of F-actin cytoskeleton organization, primary screen, imaging, HUVEC, phalloidin staining, high-content imaging; HUVEC TNFa F-actin phalloidin imaging; inhibition, % at 2 µM; hit rate 0.18% among 91,000; AID 836, 2007;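 active = inhibition above the batch mean plus 3 SD and confirmed as a hit by visual image inspection, cut at about 30% in these data, passing the limit was not always enough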
Large screens that a line does not name were inactive. Shown are actives, neighbours in structure and some others; about 1.1% of the full set was active somewhere.

O=C(NNC(=O)c1ccccc1-n1cccc1)c1ccc(Cl)c(Cl)c1	none
CO/C([O-])=N/c1c[n+](-c2ccc(Cl)cc2)no1	E-sel TNF inh 59
Cc1ccc(C(c2sc3nc(C)nn3c2O)N2CC(C)OC(C)C2)cc1 (stereo not given)	none
COc1ccccc1N1CCN(c2cc(N3CCCC3)nc(C)n2)CC1	E-sel TNF inh 100
O=C(NC(NC1CCS(=O)(=O)C1)C(=O)c1cccs1)c1ccccc1 (stereo not given)	VCAM1 TNFa inh 94
O=C(Nc1ccc(C(=O)N2CCOCC2)cc1)Nc1ccc(Cl)cc1Cl	none (no result: TNFa cytotox, VCAM1 TNFa inh, F-actin modifier)
CCOC(=O)N1CCC(NC(=O)c2ccc3c(=O)n4c(nc3c2)CCCC4)CC1	E-sel TNF inh 64
O=C(NN1CCOCC1)c1ccc(S(=O)(=O)N2CCCCC2)cc1	none (no result: TNFa cytotox, VCAM1 TNFa inh, F-actin modifier)
CC(OC(=O)CCc1nc2ccccc2c(=O)[nH]1)C(=O)c1ccc(C(C)(C)C)cc1 (stereo not given)	none (no result: TNFa cytotox, VCAM1 TNFa inh, F-actin modifier)
